Assay outcomes (PubChem)
Most compounds without a hit are left out; they make up all but 1.8% or so of the library.
VHR inh abs: VHR1 phosphatase inhibitors, primary screen, biochemical, absorbance, uHTS | Dual specificity protein phosphatase 3 (Homo sapiens), P51452 | recombinant VHR phosphatase, pNPP absorbance | inhibition, % at 13.3 µM | 0.52% of 290,000 active | AID 1654, 2009; in the data active means inhibition above about 50%
Target sequence (P51452 whole entry, looked up): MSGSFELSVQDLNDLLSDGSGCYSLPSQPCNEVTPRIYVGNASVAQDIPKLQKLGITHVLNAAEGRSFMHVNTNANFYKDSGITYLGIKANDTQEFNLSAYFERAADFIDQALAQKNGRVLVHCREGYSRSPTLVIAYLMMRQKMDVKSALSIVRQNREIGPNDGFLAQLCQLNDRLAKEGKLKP
PfHsp40 rescue: rescue of yeast from PfHsp40 toxicity, primary screen, S. cerevisiae, ATP luminescence; AID 504582, 2011; 0.68% of 340,000 active; growth rescue, % at 12.5 µM; S. cerevisiae expressing PfHsp40, growth rescue; in the data active means growth rescue above about 28%, passing the limit was not always enough;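 further: yeast W303a lacking pdr1 and pdr3 grown in galactose medium; growth measured after three days at 30 °C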
RN4220 kill: growth inhibition of S. aureus RN4220, primary screen, OD600; 16 h; inhibition, % (no concentration beside the values); 0.33% of 330,000 active; AID 1259311, 2017; in the data active means inhibition above about 85%
ugtP null kill: growth inhibition of ugtP-null S. aureus, primary screen, RN4220 ugtP deletion, OD600. 16 h. growth inhibition, % (test concentration not listed). 0.54% of 330,000 active. AID 1259309, 2017; in the data active means growth inhibition above about 68%
PrPC TRFRET: inhibitors of human cell surface prion protein PrPC, primary screen, cell-based, TR-FRET; 0.43% of 370,000 active; AID 720596, 2013; TR-FRET read-out; inhibition, % at 13.8 µM; in the data active means inhibition above about 24%
Of the large screens only hits and unclear results are named; the others gave an inactive call; ! = repeats disagree.

O=C(NCc1ccccc1Cl)C1CCC(=O)N1Cc1ccc(F)cc1 (stereo not given)	none (no result: PfHsp40 rescue)
COC(=O)c1cc(NC(=S)Nc2cc(Cl)cc(Cl)c2)cc(C(=O)OC)c1	RN4220 kill 99, ugtP null kill 99
Cc1[nH]n(-c2ccccc2)c(=O)c1C=NN1C(=O)c2cccc3cccc(c23)C1=O	none (no result: VHR inh abs, PfHsp40 rescue, PrPC TRFRET)
CC(/C=C1\SC(=S)N(c2ccc(C(=O)O)cc2)C1=O)=C\c1ccccc1	VHR inh abs 53 (no result: RN4220 kill, ugtP null kill)
COc1ccc(CC(=O)Nc2ccc(N3CCCC3)c(C)c2)cc1	VHR inh abs 50
Cc1ccc2[nH]cc(CCNC(=O)c3ccco3)c2c1	none
COc1ccc(N2CCN(C(CNC(=O)C3CCCCC3)c3cccnc3)CC2)cc1 (stereo not given)	none
Cc1ccc(NC(=O)c2ccc(OC(=O)CCN3C(=O)c4ccccc4C3=O)cc2)cc1	none
CSCCC1NC(=O)N(CC(=O)N2CCc3ccccc3C2)C1=O (stereo not given)	PfHsp40 rescue 50 (no result: VHR inh abs)
COC(=O)CCCC=C1SCC(NC(=O)c2ccccc2)C1=NO (stereo not given)	none (no result: VHR inh abs, PfHsp40 rescue, PrPC TRFRET)
O=[N+]([O-])c1ccc(C(O)C(CO)NC(=S)Nc2ccccc2)cc1 (stereo not given)	none
CCc1ccc(C(C)NC(=S)NC2CCCCC2)cc1 (stereo not given)	PfHsp40 rescue 83 (no result: PrPC TRFRET)
O=[N+]([O-])c1cc(Cc2ccccc2)cc(C=Nc2ccc(N3CCOCC3)cc2)c1O	PfHsp40 rescue 274 (no result: PrPC TRFRET)
Oc1ccc(CNc2ccccc2F)c2cccnc12	PfHsp40 rescue 39
Cc1ccc(-c2nn3c(C)nnc3c3ccccc23)cc1S(=O)(=O)NCCN1CCOCC1	VHR inh abs 52
Nc1nn2cc(-c3ccc(Br)cc3)nc2c2ccccc12	PfHsp40 rescue 91 (no result: RN4220 kill, ugtP null kill)
Cc1ccc(NC(=S)N2CCCCCC2)c(C)c1	VHR inh abs 53
O=C(NN=Cc1ccc(OC(=O)c2ccccc2Cl)cc1)c1cc(O)cc(O)c1	none (no result: VHR inh abs, PfHsp40 rescue, PrPC TRFRET)
CC1CCCCN1CCCNC(=O)CN1C(=O)c2cccnc2Oc2ccccc21 (stereo not given)	VHR inh abs 56
CCOc1ccc(NC(=O)CC2CC(C)(C)OC2=O)cc1 (stereo not given)	none
COCCNC(=O)c1noc2c1CCc1cc(OC)ccc1-2	none
Cc1nc(-c2ccccn2)nc(N2CCOCC2)c1Cl	none
CCOc1ccc(CCNC(=O)c2cc([N+](=O)[O-])ccc2N2CCOCC2)cc1OCC	VHR inh abs 50
COc1ccc(NC(=O)/C(Cl)=C(/Cl)S(=O)(=O)Cc2ccc(C)cc2)cn1	PfHsp40 rescue 343.3, ugtP null kill 98.4 (no result: PrPC TRFRET)
CCC(NC(=O)NC1=NCCS1)(C(F)(F)F)C(F)(F)F	VHR inh abs 57.4
CC(NC(=O)OCc1ccccc1)c1nnc(C(Cc2ccccc2)NC(=O)OC(C)(C)C)o1 (stereo not given)	none (no result: VHR inh abs, PfHsp40 rescue, PrPC TRFRET)
CCCCNc1c(-c2ccc(SC3CCCCC3)cc2)nc2ccccn12	none (no result: VHR inh abs)
CC(C)N(Cc1ccccc1)C(=O)CN1c2cccc3cccc(c23)S1(=O)=O	PfHsp40 rescue 69.6 (no result: VHR inh abs)
Cc1ccc(OCC(=O)NC(C)c2ccc(Cl)c(Cl)c2)c([N+](=O)[O-])n1 (stereo not given)	VHR inh abs 52
CC[C@@]12C(=O)N(c3ccccc3)C(=O)N1C(c1ccc(Br)cc1)C1C(=O)N(C(C)(C)C)C(=O)C12 (stereo not given in full)	none (no result: VHR inh abs, PfHsp40 rescue, PrPC TRFRET)
CCOC(=O)Cc1csc(NC(=O)CSc2nc(C)cc(C)n2)n1	none (no result: VHR inh abs)
Cc1coc2c1C(=O)C(=O)c1c-2ccc2c1CCCC2(C)C	PfHsp40 rescue inconclusive
Cc1cccc(CSC(Nc2ccc(F)cc2)=C(C#N)C#N)c1	RN4220 kill 99.9, ugtP null kill 97.4
Cc1cc(C)c2c(CC(=O)NN(C)C)coc2c1	VHR inh abs 52.9
COc1ccc2c(c1)CCc1c(C(=O)N(C)c3ccccc3)noc1-2	VHR inh abs 54.4
Cc1ccc(Cl)cc1C1=CC(=O)CC(c2ccc(F)cc2)C1 (stereo not given)	none (no result: VHR inh abs, PfHsp40 rescue, PrPC TRFRET)
NC(=O)NN=Cc1c(O)ccc2oc3c(c12)CCCC3	none (no result: VHR inh abs, PfHsp40 rescue, PrPC TRFRET)
COC(=O)C1CCC(C)C(c2ccc(C)cc2)N1C(=O)c1ccc(C=NOCCC2C=CC(OC(C)=O)C(COC(C)=O)O2)cc1 (stereo not given)	none (no result: VHR inh abs, PfHsp40 rescue, PrPC TRFRET)
